Test results taken from PubChem BioAssay.
Calls of active or inactive are those of the source. Unless noted, no rule for the calls is given here.

Experiments:
[1] = kinase inhibitors against Plasmodium liver-stage infection, cell-based, known kinase inhibitor set, luminescence, hepatoma host viability (AID 624392); details: Plasmodium liver stage in hepatoma cells, luciferase luminescence, concentration not given here; liver cell % of control: measured here: host liver cell viability; parasite % of control: stronger effect = lower value;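 also: infected cells incubated roughly two days before readout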
[2] = modulators of glucocorticoid suppression of NF-kB, cell-based, luciferase, IL-1B stimulus, dexamethasone (AID 624486); details: NF-kB luciferase reporter, IL-1B + dexamethasone, luminescence; percent of negative control (+Dex): actives lie on both sides, concentration not given here; z-score: measured here: IL-1B alone, no Dex;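 as to percent of negative control (+Dex): 100% = mean signal of vehicle control wells on the plate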
[3] = kinase inhibitors altering Pseudomonas killing of worms, whole organism (AID 651566);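 also: tested at 14 µM; sign flipped so higher z means a lower ratio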; details: C. elegans killed by P. aeruginosa, survival ratio
[4] = activators of macrophage pro-inflammatory response, cell-based, murine, luminescence (AID 652131); details: murine macrophage pro-inflammatory reporter, stronger effect = higher value
[5] = biological target: Cellular tumor antigen p53 (Homo sapiens) (UniProt P04637); assay: kinase inhibitors altering GFP-p53 stability in HPV16-positive cells, imaging, known kinase inhibitor set, EGFP/DsRed ratio (AID 1053116); details: stronger effect = higher value; EGFP object count: measured here: GFP-p53 positive objects count;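 also: cells exposed to compounds for 24 h at 37 °C before reading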
Sequence of Cellular tumor antigen p53 (Homo sapiens) (P04637 whole entry, looked up): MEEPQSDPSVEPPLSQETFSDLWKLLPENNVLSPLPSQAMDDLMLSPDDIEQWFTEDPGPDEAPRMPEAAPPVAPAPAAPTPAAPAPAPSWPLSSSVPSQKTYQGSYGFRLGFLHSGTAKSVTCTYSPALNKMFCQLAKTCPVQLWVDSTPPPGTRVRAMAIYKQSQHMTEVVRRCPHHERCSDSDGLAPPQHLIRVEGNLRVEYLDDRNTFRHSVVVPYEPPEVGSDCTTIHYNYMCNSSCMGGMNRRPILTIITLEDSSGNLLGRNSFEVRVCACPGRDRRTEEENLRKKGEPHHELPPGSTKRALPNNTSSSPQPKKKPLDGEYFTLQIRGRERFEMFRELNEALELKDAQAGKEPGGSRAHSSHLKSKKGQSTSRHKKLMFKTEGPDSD

[6] = IRF3 reporter activation in THP-1 macrophages, cell-based, PMA-stimulated THP-1, luminescence (AID 1053176); details: PMA-differentiated THP-1, IRF3 reporter luminescence; stronger effect = higher value
[7] = survival rescue of mitochondrial mutant cells in low glucose, primary screen, MELAS cybrids, Rieske KO mouse fibroblasts, CellTiter-Glo (AID 1508586;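 active = mean z-score across replicates of 1.96 or higher in either the MELAS or the Rieske mutant cell line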;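 also: z relative to plate mean and SD of compound and empty wells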)
[8] = MELAS cybrid survival, CellTiter-Glo 48 h, stronger effect = higher value
[9] = Rieske KO mouse fibroblast survival, CellTiter-Glo 72 h

| SMILES | liver cell % of control [1] [%] | parasite % of control [1] | percent of negative control (+Dex) [2] | z-score [2] | z-score [3] | z-score [4] | EGFP object count [5] | EGFP/DsRed ratio [5] | fraction signal [6] | z-score [7, 8] | z-score [7, 9] |
| --- | --- | --- | --- | --- | --- | --- | --- | --- | --- | --- | --- |
| Fc1cccc(COc2ccc(Nc3ncncc3C#Cc3ccccc3)cc2Cl)c1 | 87.3 | 98% (inactive) | 85.5% (inactive) | -0.815 | 1.36 (inactive) | -0.904 (inactive) | 4 | 0.0412 (inactive) | -0.002 (inactive) | -0.0898 (inactive) | -0.226 |
| CCn1c(-c2nonc2N)nc2cncc(C(=O)N3CC[C@H](N)C3)c21 | 108 | 146% (inactive) | 76.5% (inactive) | -2.08 | -0.435 (inactive) | 1.55 (inactive) | 4 | 0.0807 (inactive) | -0.0035 (inactive) | -0.752 (inactive) | -0.175 |
| COc1cc(C)c(N(C)C(=O)CN(C)C)cc1Nc1nc(Nc2cccc(F)c2C(N)=O)c2cc[nH]c2n1 | 71.5 | 391% (inactive) | 110% (inactive) | 0.76 | 0.1 (inactive) | 0.717 (inactive) | 5 | 0.2 (inactive) | -0.0115 (inactive) | 3.65 (active) | 1.35 |
| CN(C)C(=O)O[C@@H]1CN[C@@H](C#Cc2cc3ncnc(Nc4ccc(OCc5cccc(F)c5)c(Cl)c4)c3s2)C1 | 108 | 112% (inactive) | 87% (inactive) | -0.155 | 0.705 (inactive) | -0.722 (inactive) | 4 | 0.0417 (inactive) | -0.0055 (inactive) | 0.394 (inactive) | -0.329 |
| NC(=O)c1sc(-n2cnc3ccc(C(F)(F)F)cc32)cc1OCc1ccccc1Br | 104 | 160% (inactive) | 98.5% (inactive) | 0.57 | -0.455 (inactive) | -0.965 (inactive) | 4 | 0.119 (inactive) | 0.007 (inactive) | -0.166 (inactive) | -0.246 |
| N#Cc1c(NC(=O)CN2CCOCC2)sc2c1CCCC2 | 105 | 134% (inactive) | 98% (inactive) | -0.1 | 0.4 (inactive) | 0.254 (inactive) | 3.5 | 0.0894 (inactive) | 0.0015 (inactive) | -0.581 (inactive) | -0.17 |
| NS(=O)(=O)c1ccc(N=Nc2c(O)[nH]c3ccc(C(=O)NCCc4cnc[nH]4)cc23)cc1 | 82.2 | 110% (inactive) | 85.5% (inactive) | -0.045 | -1.15 (inactive) | -0.108 (inactive) | 7.5 | 0.141 (inactive) | -0.0145 (inactive) | 0.0573 (inactive) | -0.291 |
| NS(=O)(=O)c1ccc(N=Nc2c(O)[nH]c3ccc(-c4cnco4)cc23)cc1 | 87.3 | 140% (inactive) | 104% (inactive) | 0.22 | -0.29 (inactive) | 3.29 (inactive) | 10 | 0.401 (inactive) | 0.0025 (inactive) | 0.293 (inactive) | -0.0502 |
| CCn1c(-c2nonc2N)nc2c(C#CC(C)(C)O)nc(O[C@@H](CN)c3ccccc3)cc21 | 49.4 | 14.1% (inactive) | 132% (inactive) | 3.44 | 0.92 (inactive) | 1 (inactive) | 10.5 | 0.166 (inactive) | 0.0005 (inactive) | 1.1 | 4 |
| Cc1ccc(C(=O)NC(C)C)cc1-c1ccc(C(=O)NCC2CC2)cc1 | 90 | 124% (inactive) | 94.5% (inactive) | 1.18 | 0.505 (inactive) | 0.198 (inactive) | 3 | 0.0297 (inactive) | -0.008 (inactive) | 0.0329 (inactive) | 0.189 |
| COc1cc2c(cc1Nc1nc(Nc3ccsc3C(N)=O)c3cc[nH]c3n1)N(C(=O)CN(C)C)CCC2 | 54.7 | 369% (inactive) | 95.5% (inactive) | -0.185 | -0.225 (inactive) | 2.59 (inactive) | 1.5 | 0.0536 (inactive) | -0.007 (inactive) | 2.79 (active) | 10.1 |
| COc1cc2ncn(-c3cc(O[C@H](C)c4ccccc4Cl)c(C(N)=O)s3)c2cc1OC | 137 | 13.5% (active) | 53.5% (inactive) | -3.26 | -0.155 (inactive) | -1.16 (inactive) | 5.5 | 0.108 (inactive) | -0.004 (inactive) | -1.03 | 5.68 |
| CNC(=O)c1sc(-n2cnc3cc(OC)c(OC)cc32)cc1OCc1ccccc1C(F)(F)F | 124 | 77.7% (inactive) | 68.5% (inactive) | -0.645 | -0.51 (inactive) | -0.587 (inactive) | 5.5 | 0.105 (inactive) | -0.005 (inactive) | -0.801 (inactive) | -0.0583 |
| c1ccc(-c2nc3n(c2-c2ccc4c(c2)OCO4)CCC3)nc1 | 103 | 16.7% (inactive) | 102% (inactive) | 0.295 | 1.04 (inactive) | 4.3 (inactive) | 6 | 0.172 (inactive) | -0.003 (inactive) | -1.04 (inactive) | 0.741 |
| CCN1CCC(CC(=O)Nc2n[nH]c3nc(-c4cccs4)c(Br)cc23)CC1 | 76.8 | 72.5% (inactive) | 88% (inactive) | -0.195 | 0.735 (inactive) | -0.532 (inactive) | 8.5 | 0.138 (inactive) | 0.006 (inactive) | 0.148 (inactive) | -0.143 |
